Laboratory results published in the supplement of paper PMC6805474.

What follows are molecules tested on Schistosoma mansoni schistosomula (LE) (assay: XTT viability relative to DMSO control; higher = more viable (less active)). Details: 72 h; 10 µM.
Experimental: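 XTT/PMS was then added for a further 24 h (72 h total) and A450 was read. % viability = (sample - heat-killed control)/(DMSO control - heat-killed control) x 100, from duplicate wells in two independent experiments.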

**Q.** How did the XTT viability turn out when `CCc1nn(C)c(C(=O)NCc2ccc(Oc3ccc(C)cc3)cc2)c1Cl` was run?
**A.** The XTT viability was 72.8%.

**Q.** With `Cc1cccc(C(=O)Nc2ccnc(N(C)C3CCN(CC(C)C)CC3)c2)c1` as the molecule, how does the XTT viability read?
**A.** The XTT viability was 125%.

**Q.** How did the XTT viability turn out when `CC1COC(Cn2cncn2)(c2ccc(Oc3ccc(Cl)cc3)cc2Cl)O1` (centres undefined) was run?
**A.** Its XTT viability is 47.3%.

**Q.** With `CC(C)(C)C(O)C(Oc1ccc(-c2ccccc2)cc1)n1cncn1` (centres undefined) as the molecule, how does the XTT viability read?
**A.** The XTT viability was 106%.

**Q.** How did the XTT viability turn out when `Nc1c2c(nc3sc4c(c13)CCCC4)CCCC2` was run?
**A.** Its XTT viability is 89.4%.

**Q.** `O=C1O[C@@H](COc2ccon2)CN1c1cc(F)c(C2=CCN(Cc3ccccc3)CC2)c(F)c1` was tested. Which XTT viability did it give?
**A.** Its XTT viability is 72.9%.

**Q.** Which XTT viability does the source give for `Cc1cc(C2=NOC(c3cc(Cl)c(F)c(Cl)c3)(C(F)(F)F)C2)ccc1C(=O)NCc1ccc2c(c1)C(C)(C)OB2O` (centres undefined) here?
**A.** The XTT viability was 23.2%.

**Q.** For `CO/C=C(/C(=O)OC)c1ccccc1Oc1cc(Oc2ccccc2C#N)ncn1`, which XTT viability is on record?
**A.** Its XTT viability is 79.5%.

**Q.** For `O=C1O[C@@H](CO)CN1c1cc(F)c(C2=CCN(Cc3ccccc3)CC2)c(F)c1`, which XTT viability is on record?
**A.** Its XTT viability is 127%.

**Q.** For `Cc1nn(Cc2ccccc2)c(Cl)c1C(=O)NC1CCCCCC1`, which XTT viability is on record?
**A.** Its XTT viability is 87.9%.

**Q.** For `CO[C@@H]1CN(c2ccc(C#CC3(O)CN4CCC3CC4)c(Cc3ccccc3)n2)C[C@H]1O` (some centres undefined), which XTT viability is on record?
**A.** The XTT viability was 90.7%.

**Q.** With `CO/N=C(\C(=O)OC)c1ccccc1CO/N=C(\C)c1cccc(C(F)(F)F)c1` as the molecule, how does the XTT viability read?
**A.** The XTT viability was 109%.

**Q.** For `CC1(C)OB(O)c2ccc(C3=NOC(c4cc(Cl)c(F)c(Cl)c4)(C(F)(F)F)C3)cc21` (centres undefined), which XTT viability is on record?
**A.** The XTT viability was 33.5%.

**Q.** With `Cc1nn(C)c(C)c1NS(=O)(=O)c1c(Cl)cc(-c2ccnc(N3CCNCC3)c2)cc1Cl` as the molecule, how does the XTT viability read?
**A.** The XTT viability was 121%.
